# Screening data from PubChem.
# This is a sample that favours compounds with a hit; in the whole collection about 19% have one here.
# HT1080NT lethal – kills 2HG-producing HT-1080-NT fibrosarcoma cells. HT-1080-NT fibrosarcoma viability, CellTiter-Glo ATP luminescence, 48 h. Potency, µM (top dose mostly 46.1 µM), for the others: top-dose activity, negative = less viability, actives largely listed as cytotoxic. 1.6% of 360,000 active;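 further: NT is the 2HG producing partner of a matched IDH1 knockdown line; potency means the concentration at half of the fitted maximal effect; 0% = DMSO-treated cells and -100% = media-only wells without cells; nearly all actives have a fitted effect of over 55% in size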
#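 750 cells/well, RPMI + 5% FBS; 2 h settle, compound pin-transfer, 48 h at 37 degrees C. CellTiter-Glo 10 min RT, luminescence. Normalized to DMSO and media-only wells.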
# HT1080 IDH1KD tx – toxicity to HT-1080 IDH1 knockdown cells (counter line); Potency, µM (titrated, usually from 46.1 µM), for the others: at the top dose activity, negative = toxicity, usual class: cytotoxic; 2% of 360,000 active; HT-1080 IDH1 knockdown viability, ATP luminescence, 48 h;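 further: potency means the concentration at half of the fitted maximal effect; 0% = DMSO wells and -100% = cell-free medium wells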
#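 HT-1080-IDH1KD cells (IDH1 knocked down), 750/well in RPMI with 5% FBS, treated with compound 48 h at 37 degrees C. Viability by CellTiter-Glo luminescence, normalised to DMSO and no-cell wells; concentration-response curves classed.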
# DT40 TDP1 CPT – growth inhibition of DT40 Tdp1-/-;hTDP1 cells with camptothecin (screen for TDP1 inhibitors). 12% of 420,000 active. AID 686979. Potency, µM (doses to about 46.2 µM), inactives show top-dose activity change, negative = growth inhibition, usual class: inhibitors. chicken DT40 Tdp1-/-;hTDP1 cells + 20 nM CPT, ATP luminescence, 48 h; further: potency means the concentration at half of the fitted maximal effect; nearly all actives have a fitted effect of over 55% in size
#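 Cell growth measured by CellTiter-Glo luminescence after a minimum 48 h, 37 C compound exposure with 20 nM CPT in Tdp1-knockout DT40 cells stably expressing hTDP1, seeded 400/well; qHTS titration format.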
# IL1B secr inh – inflammasome signaling inhibition, IL-1 beta readout. activity change, % at 57.5 µM. 4.7% of 360,000 active. THP-1 LPS/ATP IL-1B secretion, AlphaLISA, 16 h; active compounds read low; in the data active means activity change below about -50%; inconclusive means mostly about -30% to -49%
#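 Secreted IL-1B measured by AlphaLISA bead assay after 16 h compound exposure of THP-1 cells; compounds (final up to 57.5 uM) added 1 h before LPS (250 ng/mL) and ATP (1.25 mM) stimulation; lower signal means less secretion.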
# DT40 TDP1 no CPT – qHTS for Inhibitors of human tyrosyl-DNA phosphodiesterase 1 (TDP1): qHTS in cells in absence of CPT; Potency, µM (top dose mostly 46.2 µM), without a hit: at the top dose activity change, negative = growth inhibition, actives largely listed as inhibitors; DT40 Tdp1-/- hTDP1 cells, no CPT, ATP luminescence, 48 h; 15% of 420,000 active; further: potency means the concentration at half of the fitted maximal effect; nearly all actives have a fitted effect of over 55% in size
#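 No-CPT arm: Tdp1-/-;hTDP1 DT40 cells (400/well) plus compounds, incubated ≥48 hr at 37 °C. Readout CellTiter-Glo luminescence.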
# * hit, by the source's call; ? = inconclusive; / = no result given; [ ] = remark or other dose. Unless noted, the call rests on the fitted dose curve; in most records, active means well fitted curve in the direction sought with a large enough effect; inconclusive means small, poorly fitted or top-dose-only effect, or another doubt; inactive means no such curve, though single readings can be large; an effect the other way counts as inactive or inconclusive. Unless noted, on the % scale 0 is the no-effect control and ±100 the full control effect.
SMILES,HT1080NT lethal,HT1080 IDH1KD tx,DT40 TDP1 CPT,IL1B secr inh,DT40 TDP1 no CPT
CCOc1ccc(OCC)c(NS(=O)(=O)c2ccc3c(c2)CCN3C(=O)C2CCC2)c1,9.2%,5.1%,?,0.0,-27.1%
CC(=O)OC1CC2C(C)(C)C(O)CC[C@@]2(C)C2CC[C@@]3(C)C(c4ccoc4)OC(=O)C4OC43[C@]12C (stereo partly drawn),/,/,?,/,20.6µM*
COc1ccc(N2CC(C(=O)Nc3ccccc3-c3nc(-c4ccc(C)cc4)no3)CC2=O)cc1 (stereo not drawn),/,/,-3.4%,/,-7.3%
COc1ccccc1N(Cc1cc2cccc(C)c2[nH]c1=O)C(=O)c1cccc(Cl)c1,/,/,13µM*,/,20.6µM*
CC1(C)CC(=O)C(C=NCC2CCN(C(=S)Nc3cccc(Cl)c3)CC2)=C(O)C1,-0.6%,-0.2%,-18.8%,12.1,?
c1ccc(Nc2nc(-c3ccccc3)ns2)cc1,-13.5%,-0.5%,5.7%,9.6,-18.4%
Cn1c(=O)c2c(nc(SCC(=O)NCc3ccc4c(c3)OCO4)n2Cc2ccc(Cl)cc2)n(C)c1=O,-8.1%,-2.3%,-2.2%,-8.5,-21.8%
CC(C)(CNC(=O)c1sc2cc(Cl)ccc2c1Cl)N1CCOCC1,-10.0%,0.8%,16.4µM*,?,16.4µM*
CCc1nn2c(=O)cc(COC(=O)c3cccc(NC(=O)CCc4ccccc4)c3)nc2s1,/,/,?,/,6.51µM*
c1ccc(Cc2cc[n+](Cc3ccccn3)cc2)cc1,-1.7%,-21.4%,20.6µM*,60.3,9.2µM*
COc1ccc(N(C)S(=O)(=O)c2cccc(C(=O)N3CCN(c4cccc(C)c4C)CC3)c2)cc1,6.9%,1.4%,?,?,16.4µM*
COCc1cc(C)nc(OCC(=O)N/N=C/c2ccc(-c3cc([N+](=O)[O-])ccc3C)o2)c1C#N,1.2%,-27.9%,?,-25.8,?
CN(CC(=O)Nc1cc(Cl)cc(Cl)c1)Cc1cccs1,?,-10.7%,-6.7%,-16.7,-22.2%
CC(C)CN1C(=O)CN(S(C)(=O)=O)CC1(C)C(=O)NC(C)C (stereo not drawn),5.6%,20.8%,-0.1%,27.9,-2.4%
Cc1cc(NC(=O)c2ccc(Cl)cc2Cl)n(CCC#N)n1,-11.0%,6.7%,-13.5%,11.8,-8.7%
CC1CN(C(=O)c2ccc(COc3ccccc3Br)o2)CC(C)O1 (stereo not drawn),-1.7%,-27.9%,-11.7%,25.9,?
COc1ccc(CCNC(=O)C2CCN(C(=O)c3ccccc3C)CC2)cc1,12.1%,9.9%,?,14.8,18.4µM*
Cc1ccc(NC(=O)C2(C)CCN2C(=O)Cc2ccc(-c3ccccc3)cc2)cc1 (stereo not drawn),?,?,16.4µM*,-1.3,16.4µM*
CCNC(=O)c1c(NC(=O)c2nc(S(=O)(=O)CC)ncc2Cl)sc2c1CCCC2,/,/,-112.4%,/,0.731µM*
O=C(CSc1cccc[n+]1[O-])N1CCCCCC1,23.7%,0.9%,-7.0%,-9.6,0.5%
S=C1Nc2ccccc2Sc2ccc(Cl)cc21,1.0%,-25.5%,?,9.9,?
c1ccc2c(CSCCc3ccncc3)cccc2c1,-12.1%,-15.8%,23.1µM*,17.3,20.6µM*
C=CCN(CC(=O)NC1CCCC1)C(=O)C(=O)Nc1ccc2c(c1)OCCO2,-19.6%,5.4%,-15.7%,11.5,-10.4%
CN(CCc1ccccc1)C(=O)CC1C(=O)NCCN1Cc1ccccn1 (stereo not drawn),9.7%,7.9%,-1.5%,1.9,-5.0%
COc1ccc(-c2cc(-c3ccccc3)c(C#N)c(S(C)=O)n2)cc1 (stereo not drawn),?,?,3.26µM*,-95.9*,3.26µM*
SMILES,HT1080NT lethal,HT1080 IDH1KD tx,DT40 TDP1 CPT,IL1B secr inh,DT40 TDP1 no CPT
COc1ccc(-c2ccc(C(=O)NCC3CCOCC3)c3occc23)c(C)c1,-16.2%,?,?,-11.4,?
Cc1ccccc1/C=C\c1nc2ccccc2c(=O)n1Cc1ccccc1,-16.9%,-12.2%,?,?,?
Fc1ccc(C[n+]2csc3ccccc32)cc1,7.0%,1.5%,1.03µM*,-115.2*,0.92µM*
Cc1ccc(-n2cc(CN3CCN(c4ccccn4)CC3)c(-c3ccc(F)cc3)n2)cc1,10.5%,?,4.3%,?,16.4µM*
CCOc1ccc(N(CC)S(=O)(=O)N2CCCC(C(=O)Nc3ccc(OC)c(Cl)c3)C2)cc1 (stereo not drawn),/,/,16.4µM*,/,23.1µM*
C[C@@H]1C[C@H]2[C@@H]3CCC4=CC(=O)C=C[C@]4(C)[C@@]3(F)[C@@H](O)C[C@]2(C)[C@@]1(O)C(=O)COP(=O)(O)O,-1.3%,24.7%,2.9%,-19.0,3.1%
Cc1cc(C(=O)NCC(C)(C)N2CCOCC2)c(C)o1,12.5%,3.8%,1.9%,-0.5,-0.2%
Cc1ccc(-c2nn3c(-c4ccccc4C)nnc3c3ccccc23)cc1,/,/,?,/,18.4µM*
Clc1ccc(-c2csc3ncnc(NCCN4CCOCC4)c23)cc1,?,-26.7%,18.4µM*,-6.6,13µM*
CCc1ccc(NC(=O)CSC2=Nc3ccccc3C3=NC(CC(=O)NCc4cccs4)C(=O)N23)cc1 (stereo not drawn),/,/,7.31µM*,/,4.61µM*
COc1ccc(N2CCN(C(=O)CSCc3ccc(C)cc3)CC2)cc1,/,/,20.6µM*,/,18.4µM*
CC(=O)OC1CC2C(C)(C)C=CC(=O)[C@@]2(C)C2CC[C@@]3(C)C(c4ccoc4)OC(=O)C4OC43[C@]12C (stereo partly drawn),/,/,-4.2%,/,-9.0%
CC1=NN(c2ccccc2)C(=O)/C1=C/C=C/c1ccc(N(C)C)cc1,-7.5%,-2.2%,23.1µM*,-3.1,23.1µM*
O=C1Nc2ccccc2C12Nc1ccccc1-c1nc3ccccc3n12 (stereo not drawn),-7.1%,-15.4%,?,-22.7,23.1µM*
CCC(C(=O)NCCc1cc(OC)ccc1OC)n1nc(C)c2c(C)n(-c3ccccc3)nc2c1=O (stereo not drawn),/,/,18.4µM*,/,?
COc1ccc(N=c2nc(-c3ccc(C)cc3)n(-c3ccccc3)s2)cc1,/,/,3.98µM*,/,3.55µM*
O=C(Cc1ccc(S(=O)(=O)N2CCOCC2)s1)Nc1ccc(S(=O)(=O)N2CCCCC2)cc1,-19.0%,-18.2%,18.4µM*,-15.1,?
C#Cc1ccc(CN2CCN(CCCc3ccccc3)C(CCO)C2)cc1 (stereo not drawn),-1.1%,-15.4%,-14.5%,-55.0*,?
COc1cccc(NC(=O)CSCc2n[nH]c(=O)[nH]2)c1,5.5%,0.7%,-9.8%,10.7,-1.7%
CC(=O)c1ccc(NC(=O)CN2C(=O)CCc3cc(S(=O)(=O)N4CCC(C)CC4)ccc32)cc1,/,/,-24.8%,/,-4.4%
CCCn1c(SCC(=O)NC2CCCCC2C)n[nH]c1=O (stereo not drawn),12.3%,11.4%,-11.6%,0.0,-13.6%
COc1ccc(CNCC(O)COc2cccc3c2OC(C)(C)C3)cc1 (stereo not drawn),?,-29.0%,9.2µM*,?,8.2µM*
